Hit rate of the full screen: of about 97,000 compounds, about 140 (0.14%) were called active. The list comes from a sample in which actives are over-represented; it also holds similar structures and randomly drawn compounds. A number with no mark means an inactive call.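 How the source made its calls: active means inhibition above the screen-wide mean inhibition plus 3 SD (cut at about 15% in these data); inactive means the rest.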
What follows are compounds tested against Ephrin type-B receptor 4 (Homo sapiens) (UniProt P54760) (assay: EphB4-ephrin-B2 interaction antagonists, primary screen, biochemical, TNYL-RAW peptide probe, fluorescence polarization (AID 720;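 further: 0% = DMSO wells and 100% = excess unlabeled TNYL-RAW peptide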)). Settings: EphB4 LBD / TNYL-RAW-Alexa532 peptide, at 7 µM, hits give high values.
Ephrin type-B receptor 4 (Homo sapiens), sequence (P54760 whole entry, looked up, the tested form may be a part): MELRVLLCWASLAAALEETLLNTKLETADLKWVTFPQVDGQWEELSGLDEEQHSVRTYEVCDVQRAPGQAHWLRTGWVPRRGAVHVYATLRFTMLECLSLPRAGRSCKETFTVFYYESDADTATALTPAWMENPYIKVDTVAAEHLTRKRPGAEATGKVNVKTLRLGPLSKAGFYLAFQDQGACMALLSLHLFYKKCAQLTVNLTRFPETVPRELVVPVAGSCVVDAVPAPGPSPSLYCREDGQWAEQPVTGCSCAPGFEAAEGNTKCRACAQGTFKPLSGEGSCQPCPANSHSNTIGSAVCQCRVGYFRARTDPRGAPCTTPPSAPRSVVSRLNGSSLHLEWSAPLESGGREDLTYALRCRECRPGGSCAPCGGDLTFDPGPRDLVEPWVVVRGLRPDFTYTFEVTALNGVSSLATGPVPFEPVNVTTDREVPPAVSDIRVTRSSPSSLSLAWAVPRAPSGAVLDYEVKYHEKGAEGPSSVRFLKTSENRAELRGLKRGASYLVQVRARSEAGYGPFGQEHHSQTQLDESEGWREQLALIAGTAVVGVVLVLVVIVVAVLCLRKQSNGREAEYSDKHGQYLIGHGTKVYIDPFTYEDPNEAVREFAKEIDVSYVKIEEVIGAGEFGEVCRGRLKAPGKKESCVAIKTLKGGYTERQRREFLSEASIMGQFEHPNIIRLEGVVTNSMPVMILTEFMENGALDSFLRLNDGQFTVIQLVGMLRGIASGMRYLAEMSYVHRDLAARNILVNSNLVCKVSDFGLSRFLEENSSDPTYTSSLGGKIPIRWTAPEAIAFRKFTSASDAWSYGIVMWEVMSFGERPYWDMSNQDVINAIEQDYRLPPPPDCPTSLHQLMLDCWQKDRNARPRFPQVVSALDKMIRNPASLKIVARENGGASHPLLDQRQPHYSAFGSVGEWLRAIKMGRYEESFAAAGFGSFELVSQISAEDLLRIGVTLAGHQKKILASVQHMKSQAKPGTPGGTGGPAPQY

SMILES	inhibition
CCn1cc(C(=O)N/N=C(/C)c2ccc(F)cc2)c(=O)c2cc(F)c(N3CCCC3)cc21	5.77%
CC(C)NC(=O)CSc1ccccc1C(=O)NCc1ccc2c(c1)OCO2	2.19%
C=CCOc1cccc(CNn2cn[nH]c2=S)c1	-3.4%
O=C(Nc1cccc2ccccc12)N1CCN(Cc2ccc3c(c2)OCO3)CC1	0.42%
CCCOc1cc(C)c(S(=O)(=O)n2nnc3ccccc32)cc1C	-0.8%
O=C(C1=C(O)C(=O)N(Cc2ccccc2)C1c1cccnc1)c1ccco1 (configuration not stated)	27% (active)
Cc1cccc(C)c1N1CCN(S(=O)(=O)N2CCOCC2)CC1	3.9%
CCOC(=O)c1cnc(SCC(=O)Nc2cccc(OC)c2)nc1N	9.83%
O=c1[nH][nH]c(C(F)(F)F)c1C=NCc1ccccc1Cl	2.43%
CCOc1ccc(Nc2nc(Cc3nnc(SCC(=O)c4ccc(C)cc4)o3)cs2)cc1	2.63%
COc1cccc2c1OCC1COc3c(c(=O)n(C)c(=O)n3C)C21 (configuration not stated)	5.25%
COC(=O)c1ccc(CSc2ccc3nnc(-c4ccccc4)n3n2)o1	-1.52%
CC(C)(C)n1nnnc1C(c1ccc(Cl)cc1)N1CCSCC1 (configuration not stated)	3.05%
COC(=O)c1ccc(NC(=O)C23CC4CC(C2)CC(n2cnc(Cl)n2)(C4)C3)cc1	3.33%
CCOc1cc(N2CCOCC2)c(OCC)cc1NC(=O)COC(=O)[C@H](Cc1c[nH]c2ccccc12)NC(C)=O	5.55%
NC(=O)c1c(NC(=O)CSc2nnc(-c3ccco3)n2N)sc2c1CCCC2	0.73%
Cc1ccc(CCN2CC(C(=O)O)CC2=O)cc1 (configuration not stated)	-3.41%
Cc1cc(Nc2ccccc2)nc(N)n1	-7.64%
CCc1c(-c2ccccc2)nc(N)c(C#N)c1-c1cccs1	-6.33%
O=[N+]([O-])c1ccc(C=Nc2ccc(Cl)cc2Cl)s1	-0.13%
N/C(=N\OC(=O)c1cc(-c2ccccc2)nc2ccccc12)c1ccncc1	-5.76%
O=C(CCC(=O)OCc1cccc(C(=O)Oc2ccccc2)c1)Nc1cccc2ccccc12	3.74%
O=C(N/N=C/c1ccc(O)cc1)/C(=C/c1ccc([N+](=O)[O-])cc1)NC(=O)c1ccccc1	-1.89%
CCOc1cc(NC(=O)c2cnccn2)c(OCC)cc1NC(=O)c1ccc(C)cc1	-6.39%
O=C(CSCc1ccc([N+](=O)[O-])cc1)NCCSCc1ccccc1	4.49%

SMILES	inhibition
Cc1ccc(NC(=S)N/N=C2/CCCc3c(C)cc(C)cc32)cc1	0.47%
N=c1c2c3c(sc2nc2n1CCCCC2)CCCC3	6.43%
Cc1ccc(SC(=O)COc2ccc(C)c(C)c2)cc1	3.52%
O=C(COc1ncnc2c(Cl)cc(Cl)cc12)N1CCN(S(=O)(=O)c2ccccc2)CC1	-7.07%
Oc1ccc(CNc2ccccc2O)cc1	-12.7%
O=c1nc(N2CCOCC2)nc2n1CCO2	-6.76%
Cc1nc(NNC(=O)c2ccccc2)cc(-c2ccccc2)n1	8.09%
CCOC(=O)c1c(NC(=O)CCCN2CCOCC2)sc2c1CC(C)(C)OC2	7.6%
CN(C)/C=C(/C(=O)c1ccc(Cl)cc1)S(=O)(=O)c1ccccc1	-11.6%
CC(=O)c1cccc(NC(=O)N2CCCC2C(=O)NCCC(C)C)c1 (configuration not stated)	3.74%
COC(=O)c1ccc(C2C(Oc3ccccc3C)C(=O)N2CCc2ccc(OC)c(OC)c2)cc1 (configuration not stated)	-5.62%
O=C(C1=C(O)C(=O)N(Cc2ccccc2)C1c1ccco1)c1ccco1 (configuration not stated)	-8.37%
CCOC(=O)c1ccc2c(c1)nc(C)n2CC	-0.83%
C=CCOc1c2ccc(C(=O)N(CC)c3ccc(OC)cc3)cc2nn1C	0.66%
Cc1cc2nc(C)n(CCCNC(=O)Nc3ccccc3)c2cc1C	-0.81%
COc1ccc(N(CC(=O)NC2CCCCC2)C(=O)CNC(=O)c2ccco2)c(OC)c1	0.8%
O=C1c2ccccc2C(=O)N1CCCc1nc(-c2ccccc2)no1	5.53%
CC(C)CNC(=S)NNC(=O)c1nn(C)cc1Cl	7.68%
CC(C)CC(N=C1NC(C)(C)Cc2ccccc21)C(=O)O (configuration not stated)	0.51%
CCOC(=O)c1c(NC(=O)/C=C/c2ccco2)sc(C)c1C	0.57%
Cc1ccc(NC2(C#N)C(=O)Nc3ccccc32)cc1 (configuration not stated)	0.9%
CCOc1cc2[nH]c(=O)n(CCC(=O)NCc3ccc(OC)cc3)c(=O)c2cc1OCC	7.75%
c1ccc(-c2nc(NCc3ccco3)c3ccccc3n2)cc1	4.23%
O=C(COC(=O)c1n[nH]c2ccccc12)NCc1ccccc1	1.83%
COC(=O)c1ccccc1OCC(=O)N1CCN(c2ccc(Cl)cc2)CC1	-4.75%

SMILES	inhibition
O=C(N/N=C\c1cccc(Br)c1)c1ccccc1-n1cccc1	1.13%
COCCn1c(SCc2nc3cc(OC)c(OC)cc3c(=O)[nH]2)nnc1-c1ccncc1	5.33%
COc1ccccc1NC(=O)C1CCCN(c2cc(C)nc3ncnn23)C1 (configuration not stated)	-5.56%
O=S(=O)(N1CCOCC1)N1CCN(c2ccccc2F)CC1	20.7% (active)
Cc1cc(N)n2nc(-c3ccc(C(C)(C)C)cc3)cc2n1	-2.84%
COc1cccc(C(=O)NNC(=O)c2ccccc2Br)c1	-7.4%
NC(=O)COc1ccc(/C=N/NC(=O)C2CCCN2S(=O)(=O)c2ccc(Cl)cc2)cc1 (configuration not stated)	0.72%
O=C(Nc1sc2c(c1-c1nc3ccccc3[nH]1)CCCC2)C1CC1	-2.93%
Cc1ccc(NC(=O)C(C)c2cccc(C(=O)c3ccccc3)c2)cc1 (configuration not stated)	-1.1%
O=C1CSC(c2ccc(Cl)cc2)N1 (configuration not stated)	-6.27%
CCOC(=O)C1=C(c2ccccc2)N=C2SCC(=O)N2C1c1ccc(O)c(OC)c1 (configuration not stated)	2.71%
CCC(C)(C(=O)NC1CCCCC1)N(C)C(=O)c1ccc2c(c1)OCO2 (configuration not stated)	3.83%
COc1ccc(C(=O)OCC(=O)NCC2CCCCC2)cc1S(=O)(=O)N1CCCc2ccccc21	-0.59%
COCCn1c(=S)[nH]c2cc(C(=O)NCCc3ccc(OC)c(OC)c3)ccc2c1=O	-6.01%
C=CCN1C(=O)C(Cc2cccc(Cl)c2)S/C1=N/N=C/c1ccco1 (configuration not stated)	2.87%
CCCCCCC12CCC(C(=O)O)(CC1)CC2	-4.95%
CCCCNC(=S)NNC(=O)c1cc(C)on1	-0.6%
COc1ccc(C2C(C(C)=O)=C(O)C(=O)N2Cc2cccnc2)cc1 (configuration not stated)	1.74%
O=C(CN1CCN(c2ccc(Cl)cc2)CC1)N1CCCC1	4.82%
O=C(NCC(=O)N(Cc1cccs1)C(C(=O)NC1CCCCC1)c1ccco1)c1cccs1 (configuration not stated)	-1.39%
ONC(=Nc1ccc(Cl)cc1)c1ccccc1Cl	-1.3%
CNC(=O)CN1C(=O)c2ccccc2S1(=O)=O	-4.4%
O=C(Nc1cccn(Cc2c(Cl)cccc2Cl)c1=O)c1ccc(Cl)cc1	4.57%
CCOc1ccc(NC(=O)CCS(=O)(=O)c2ccc3c(c2)CCCN3C(=O)CC)cc1	8.53%
CC(=O)c1cccc(NC(=O)N2CCCC2C(=O)NCCc2ccccc2)c1 (configuration not stated)	0.44%

SMILES	inhibition
Cc1c(NC(=O)/C=C/C(=O)O)cccc1[N+](=O)[O-]	-6.42%
O=C(COC(=O)c1ccccc1NC(=O)c1ccco1)Nc1ccc2c(c1)OC(F)(F)O2	-1.26%
CC(C)CNC(=O)CC(c1ccccc1)c1c(O)ccc2ccccc12 (configuration not stated)	2.89%
O=c1c2ccccc2nc2n1C1(CCCCC1)Cc1ccccc1-2	6.44%
Cc1ccc(C(=O)c2c(NC(=O)c3ccncc3)sc3c2CCCC3)cc1	1.3%
COc1ccc(C2=NO[C@@H]3C(=O)N(Cc4ccccc4)C(=O)[C@H]23)cc1OC	7.58%
CCCn1c(C)cc(C(=O)COC(=O)c2c(C)nn(-c3ccccc3)c2C)c1C	0.32%
Nc1nc(C23CC4CC(CC(C4)C2)C3)cs1	-1.67%
CC1CCC2(CC1)NC(=O)N(CC(=O)c1cccn1C)C2=O (configuration not stated)	4.98%
c1ccc(-c2ccnc3nc(-n4cccc4)nn23)cc1	-2.67%
Oc1ccccc1/C=N/n1c(-c2cccs2)n[nH]c1=S	15.8% (active)
CCOc1cc(N2CCOCC2)c(OCC)cc1NC(=O)COc1cccc2cccnc12	17.3% (active)
Cc1ccsc1/C=C1\SC(N2CCOCC2)=NC1=O	-4.07%
O=C(N/N=C\c1ccc(-c2ccc(Cl)c(Cl)c2)o1)C(=O)N1CCCC1	-0.37%
COc1cc(C)c(C(C)C)cc1S(=O)(=O)n1ccnc1	1.74%
Nc1ccc(C(=O)OCC(=O)NC2CCCc3ccccc32)cc1[N+](=O)[O-] (configuration not stated)	-2.7%
Cc1ccc(-c2nn(-c3ccccc3)cc2/C=N/NC(=O)c2ccc3c(c2)OCO3)cc1	-6.96%
COc1ccc(/C(O)=C2\C(=O)C(=O)N(Cc3ccco3)C2c2ccc(OC)cc2OC)cc1 (configuration not stated)	-7.3%
S=c1[nH]nc(CSCc2ccc(Cl)cc2Cl)n1-c1ccccc1	8.29%
CC(C)C(=O)NC(NC(=S)NC1CCS(=O)(=O)C1)C(Cl)(Cl)Cl (configuration not stated)	2.04%
O=C(NCCCCc1ccccc1)C1CC(c2ccc([N+](=O)[O-])cc2)=NO1 (configuration not stated)	1.72%
Cc1ccc(NC(=O)CSCC(=O)N2CCOCC2)cc1	1.18%

Source: PubChem BioAssay AID720 (The Scripps Research Institute Molecular Screening Center, 2007)
